Each structure is given as a SMILES string. Calls of active or inactive are those of the source. The rule behind the calls is not given here.

We go through 40 compounds from PubChem BioAssay (NCATS).
Potency is the fitted concentration of half-maximal effect.

The test system of the assay is HIV-1 nucleocapsid protein NCp7 (binding to TG oligonucleotide). Kind of assay: HIV Nucleocapsid (AID 346).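 Note: potency is for inhibitors that block NC binding and lower polarization.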 The settings on record: HIV-1 NC / fluorescein-TGTGTGTG probe, fluorescence polarization. Put shortly: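 Reagents dispensed (10 nM TG4xF, 100 nM HIV-1 NC), plates spun, compounds pin-transferred, then incubated 1 hr at room temperature before FP imaging. Buffer: Hepes pH 7.5, 250mM NaCl, 1uM ZnCl2, 100 uM TCEP, 5 mM 2-mercaptoethanol.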
In general terms: Polarisation of emitted light reports the rotation of a fluorescent probe.
Take `COCCn1c(=O)c(CCc2ccccc2)nc2cnc(OCc3ccccc3)nc21`: the Potency is > 20 µM (inactive). Next, `COc1ccc(-n2c(=O)c(-c3ccc(F)cc3)nc3cnc(OC)nc32)cc1`: > 20 µM (inactive); `COc1ccccc1CNc1ncncc1-c1ccc2c(c1)OCO2`: > 20 µM (inactive). Next, `CN(Cc1ccco1)c1ncnc2ccc(-c3ccc4c(c3)OCO4)cc12`: > 20 µM (inactive). The value for `O=C(Nc1cccc(F)c1)N1CCCC2(CCN(C(=O)c3ccncc3)CC2)C1` was > 20 µM (inactive). Turning to `COCC(=O)N1CCC2(CCCN(C(=O)Nc3cccc(F)c3)C2)CC1`, the Potency was > 20 µM (inactive). Next, `O=c1c(CCc2ccccc2)nc2cnc(N3CCNCC3)nc2n1Cc1cccs1`: > 20 µM (inactive); `Cc1noc(C)c1C(=O)N1CCC[C@@]2(CCN(c3ccccc3)C2)C1`: > 20 µM (inactive); `c1csc(CNc2cc(-c3ccoc3)ncn2)c1`: > 20 µM (inactive). In the case of `CS(=O)(=O)N1CCC2(CCN(C(c3ccccc3)c3ccccc3)CC2)CC1`, the Potency is > 20 µM (inactive). Next, `CNc1ncnc2ccc(-c3cccc(NS(C)(=O)=O)c3)cc12`: > 20 µM (inactive). Next, `CC(C)CN1CCC2(CC1)CCN(C(=O)c1ccncc1)CC2`: > 20 µM (inactive); `O=c1c(-c2ccccc2)nc2cnc(Oc3ccccc3)nc2n1C1CC1`: > 20 µM (inactive); `CNc1ccnc(-c2cccc(NS(C)(=O)=O)c2)n1`: > 20 µM (inactive). The value for `CS(=O)(=O)N1CCC2(CCCN(C(=O)Nc3cccc(F)c3)C2)CC1` was > 20 µM (inactive). Regarding `c1ccc(Nc2cc(-c3ccoc3)ncn2)cc1`, the Potency was > 20 µM (inactive). The value for `COCCNc1nc(-c2ccccc2Cl)nc2ccccc12` was > 20 µM (inactive); that for `COc1cccc(-c2cc(NCc3cccnc3)ncn2)c1` was > 20 µM (inactive).

With `N#Cc1cccc(NC(=O)N2CCCC3(CCN(S(=O)(=O)c4ccccc4)CC3)C2)c1`, the Potency was > 20 µM (inactive). Next, `CN(C)c1nc(-c2cccnc2)nc2ccccc12`: > 20 µM (inactive). Turning to `Cc1ccccc1-c1nccc(NCCN2CCOCC2)n1`, the Potency was > 20 µM (inactive). With `FC(F)(F)c1ccccc1-c1cncnc1NCc1cccs1`, the Potency was > 20 µM (inactive). As for `COc1ccc(Oc2ncc3nc(-c4cn(C)c5ccccc45)c(=O)n(CCC#N)c3n2)cc1`, the Potency is > 20 µM (inactive). Next, `COCCn1c(=O)cnc2cnc(Oc3cccc(Cl)c3)nc21`: > 20 µM (inactive); `O=S(=O)(c1ccccc1)N1CCC2(CCCN(Cc3ccncc3)C2)CC1`: > 20 µM (inactive). The value for `COc1ccc(-c2nc3cnc(N4CCOCC4)nc3n(CCc3ccccc3)c2=O)cc1` was > 20 µM (inactive); that for `COc1ccc(NC(=O)N2CC[C@@]3(CCCN(C(=O)c4ccc(OC)cc4)C3)C2)cc1` was > 20 µM (inactive); that for `Cc1noc(C)c1C(=O)N1CCC2(CC1)CCN(c1ccccn1)CC2` was > 20 µM (inactive). The value for `COC(=O)N1CCC2(CC1)CN(c1ccccc1)C2` was > 20 µM (inactive); that for `COCCNc1nc(-c2ccoc2)nc2ccccc12` was > 20 µM (inactive).

Consider `Cc1noc(C)c1C(=O)N1CCC2(CCCN(C(=O)NC(C)C)C2)CC1`, for which the Potency was > 20 µM (inactive). The value for `CC(C)CN1CCC2(CC1)CCN(C(=O)c1cnccn1)CC2` was > 20 µM (inactive); that for `CN(C)c1ncc2nc(-c3ccc(Cl)cc3)c(=O)n(CCC#N)c2n1` was > 20 µM (inactive).

`O=C(c1ccco1)N1CCC2(CCCN(c3ccccc3)C2)CC1`: the Potency is > 20 µM (inactive). Next, `O=C(c1ccco1)N1CCC2(CC1)CN(c1ncccn1)C2`: > 20 µM (inactive). The value for `O=c1c(-c2ccccc2)nc2cnc(N3CCNCC3)nc2n1Cc1ccc(F)cc1` was > 20 µM (inactive). The value for `COCCn1c(=O)c(-c2cn(C)c3ccccc23)nc2cnc(Oc3ccccc3)nc21` was > 20 µM (inactive). As for `N#Cc1ccc(CN2CC3(CCN(C(=O)c4cccc(F)c4)CC3)C2)cc1`, the Potency is > 20 µM (inactive). The value for `CC(C)NC(=O)N1CCCC2(CCN(C(=O)c3cc(C(F)(F)F)cc(C(F)(F)F)c3)CC2)C1` was > 20 µM (inactive). The value for `c1ccc(Nc2ncncc2-c2ccoc2)cc1` was > 20 µM (inactive).
